Results: PubChem BioAssay (EPA / NIEHS)
Results filed as inconclusive are left out. The source made the active and inactive calls. How the source made its calls: active means hit-call score of the fitted dose curve at least 0.9, where 1 is the maximum; inconclusive means response in the unintended direction; inactive means score below 0.9.

The molecules below were run against human Thyroid Receptor Alpha (TRa), THRA (gene 7067) (UniProt P10827) (assay: NVS_NR_hTRa_Antagonist: NovaScreen (NVS) Nuclear Receptor Binding Assay for human Thyroid Receptor Alpha Antagonism (TRa) (AID 2283362)).
Sequence of human Thyroid Receptor Alpha (TRa), THRA (gene 7067) (P10827 whole entry, looked up): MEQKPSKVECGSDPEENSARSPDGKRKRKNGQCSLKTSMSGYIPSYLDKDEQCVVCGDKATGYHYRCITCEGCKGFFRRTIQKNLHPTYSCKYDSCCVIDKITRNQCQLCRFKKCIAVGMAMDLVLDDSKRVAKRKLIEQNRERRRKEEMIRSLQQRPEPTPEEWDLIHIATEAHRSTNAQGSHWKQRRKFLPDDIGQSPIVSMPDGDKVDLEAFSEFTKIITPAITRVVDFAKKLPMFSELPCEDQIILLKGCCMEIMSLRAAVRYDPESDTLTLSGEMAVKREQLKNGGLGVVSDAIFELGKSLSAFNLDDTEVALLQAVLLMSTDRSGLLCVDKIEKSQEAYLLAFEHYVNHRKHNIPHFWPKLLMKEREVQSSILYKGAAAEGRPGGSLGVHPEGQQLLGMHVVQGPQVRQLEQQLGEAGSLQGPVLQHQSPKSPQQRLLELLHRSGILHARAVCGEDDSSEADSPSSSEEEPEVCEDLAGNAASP
Outline: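 Cell-free binding assay on extracted receptor protein, read 1 h after chemical dosing by AlphaLISA chemiluminescence; loss of signal relative to DMSO baseline marks antagonism. Primary screen ran in duplicate at 25 uM, with concentration series for actives.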

**Q.** Which outcome does the source give for `CC(C1CC1)C(O)(Cn1cncn1)c1ccc(Cl)cc1` (configuration not stated) here?
**A.** inactive

**Q.** `CNC(=O)ON=C(SC)C(=O)N(C)C` was tested. Which outcome did it give?
**A.** inactive

**Q.** How did the outcome turn out when `CN(C)[C@@H]1C(=O)C(C(N)=O)=C(O)[C@@]2(O)C(=O)C3=C(O)c4c(O)cccc4[C@@](C)(O)[C@H]3[C@H](O)[C@@H]12` was run?
**A.** inactive

**Q.** With `CCc1cnc(C2=NC(C)(C(C)C)C(=O)N2)c(C(=O)O)c1` (configuration not stated) as the molecule, how does the AC50 read?
**A.** 17.7 µM (active)

**Q.** Which outcome does the source give for `S=C1NCCN1` here?
**A.** inactive

**Q.** With `CCCCN(CC)c1c([N+](=O)[O-])cc(C(F)(F)F)cc1[N+](=O)[O-]` as the molecule, how does the outcome read?
**A.** inactive

**Q.** Which outcome does the source give for `CCOC(=O)CC(SP(=O)(OC)OC)C(=O)OCC` (configuration not stated) here?
**A.** inactive

**Q.** Which outcome does the source give for `CCOP(=O)(OCC)Oc1cc(C)nc(C(C)C)n1` here?
**A.** inactive

**Q.** `CCOP(=S)(OCC)Oc1ccc([N+](=O)[O-])cc1` was tested. Which outcome did it give?
**A.** inactive

**Q.** `C=C(C)[C@H]1Cc2c(ccc3c2O[C@@H]2COc4cc(OC)c(OC)cc4[C@@H]2C3=O)O1` was tested. Which outcome did it give?
**A.** inactive

**Q.** For `CC(C)N(C(=O)SCC(Cl)=C(Cl)Cl)C(C)C`, which outcome is on record?
**A.** inactive

**Q.** For `CCC(CC)Nc1c([N+](=O)[O-])cc(C)c(C)c1[N+](=O)[O-]`, which outcome is on record?
**A.** inactive
